# Results filed as inconclusive are left out. Where a call stands in place of a potency, no number is given. Unmarked numbers belong to inactive results. The source made the active and inactive calls. The call rests on the fitted dose curve; in most records, active means well fitted curve in the direction sought with a large enough effect; inconclusive means small, poorly fitted or top-dose-only effect, or another doubt; inactive means no such curve, though single readings can be large; an effect the other way counts as inactive or inconclusive.
# Test: qHTS of pediatric cancer cell lines to identify multiple opportunities for drug repurposing: Confirmatory screen for control Hh wild type fibroblast cells (AID 1347121); further: nearly all actives have a fitted effect of over 70% in size
# Conditions: viability qHTS; series mostly up to 45.9 µM
# In short: (§1)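 Cells (500-1,000/well) rested 5 h, then received compounds for 48 h; metabolically active cells were measured by CellTiter-Glo luminescence. Final concentrations spanned up to 46 µM (MIPE, 11-point) or 0.59 nM-46 µM (NPC, 8-point) in primary screens, 11-point in follow-ups.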
Structure (SMILES),outcome,"activity, negative = cytotoxic"
CCN(CC)CCNC(=O)c1cc(Cl)c(N)cc1OC,inactive,
CCCCC/C(C=O)=C\c1ccccc1,inactive,
C[C@@H]1C[C@H]2[C@@H]3C[C@H](F)C4=CC(=O)C=C[C@]4(C)[C@@]3(F)[C@@H](O)C[C@]2(C)[C@@]1(O)C(=O)CO,inactive,
O=C(O)CN1C(=O)c2cccc3cccc(c23)C1=O,inactive,
O=C1N=C(O)CN1/N=C/c1ccc(-c2ccc([N+](=O)[O-])cc2)o1,inactive,
C[C@](N)(Cc1ccc(O)cc1)C(=O)O,,-2.45% [at 5.01 µM]

# Test: qHTS of pediatric cancer cell lines to identify multiple opportunities for drug repurposing: Confirmatory screen for U-2 OS cells (AID 1347122); further: nearly all actives have a fitted effect of over 65% in size
# Conditions: U-2 OS osteosarcoma cell viability; series mostly up to 45.9 µM
# In short: as §1
Structure (SMILES),outcome,"activity change, negative = cytotoxicity"
CCN(CC)CCNC(=O)c1cc(Cl)c(N)cc1OC,inactive,
Cc1ccc2nc(N)[nH]c(=O)c2c1Sc1ccncc1,inactive,
O=c1cc[nH]c(=S)[nH]1,inactive,
CCCCC/C(C=O)=C\c1ccccc1,inactive,
C[C@@H]1C[C@H]2[C@@H]3C[C@H](F)C4=CC(=O)C=C[C@]4(C)[C@@]3(F)[C@@H](O)C[C@]2(C)[C@@]1(O)C(=O)CO,inactive,
O=C(O)CN1C(=O)c2cccc3cccc(c23)C1=O,inactive,
O=C1N=C(O)CN1/N=C/c1ccc(-c2ccc([N+](=O)[O-])cc2)o1,inactive,
C[C@](N)(Cc1ccc(O)cc1)C(=O)O,,3.67% [at 5.01 µM]

# Test: qHTS of pediatric cancer cell lines to identify multiple opportunities for drug repurposing: Confirmatory screen for Rh41 cells (AID 1347123);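 further: 48 h compound exposure; nearly all actives have a fitted effect of over 60% in size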
# Conditions: Rh41 rhabdomyosarcoma cells, viability/cytotoxicity qHTS; series mostly up to 45.9 µM
# In short: as §1
Structure (SMILES),outcome,"activity change, negative = cytotoxic"
CCN(CC)CCNC(=O)c1cc(Cl)c(N)cc1OC,inactive,
O=c1cc[nH]c(=S)[nH]1,inactive,
C[C@@H]1C[C@H]2[C@@H]3C[C@H](F)C4=CC(=O)C=C[C@]4(C)[C@@]3(F)[C@@H](O)C[C@]2(C)[C@@]1(O)C(=O)CO,inactive,
O=C(O)CN1C(=O)c2cccc3cccc(c23)C1=O,inactive,
C[C@](N)(Cc1ccc(O)cc1)C(=O)O,,0% [at 5.01 µM]

# Test: qHTS of pediatric cancer cell lines to identify multiple opportunities for drug repurposing: Confirmatory screen for RD cells (AID 1347124);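 further: cells exposed to compound for 48 h before viability readout; nearly all actives have a fitted effect of over 65% in size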; further: potency means the concentration at half of the fitted maximal effect
# Conditions: RD rhabdomyosarcoma cell viability; series mostly up to 45.9 µM
# Source text: Drug repurposing or repositioning has been offered as a strategy for drug development in oncology programs. This approach has special potential for childhood cancers and other rare or orphan diseases, where the expected return on new drug development has been a disincentive to pharmaceuticals.
# In this project we exploit the poly-pharmacology of drugs to discover new indications via phenotypic screening of a panel of 19 well-characterized cell lines derived from solid tumors seen in children and adolescents. The goal is to identify approved drugs with previously unrecognized anticancer properties that has the potential to reveal new mechanisms and biological processes involved in carcinogenesis or drug resistance. We employed a titration-based paradigm (quantitative high-throughput screening or qHTS), where all compounds were tested at multiple concentrations for their effect on cell viability. Concentration-response curves (CRCs) were derived directly from the primary screen, and both potency and efficacy values were used to identify compounds with robust bioactivity profiles. We screened the NIH Chemical Genomics Center (NCGC) Pharmaceutical Collection (NPC) and Mechanism Interrogation Plate (MIPE) small molecule collections of approved and investigational compounds against these cell lines; and measured metabolically active cells after 48 hours of compound treatment as a proxy for cell viability.
# Assay Submitter: Nathalia J. Martinez, National Center for Advancing Translational Sciences, National Institutes of Health, Rockville, MD, USA; email: natalia.martinez@nih.gov
# [1] Shen, M et al. Quantitative high-throughput phenotypic screening of pediatric cancer cell lines identifies multiple opportunities for drug repurposing. Oncotarget 2017 Dec 19;9(4):4758-4772. PMID 29435139.
# The cells were obtained from University of North Carolina (UNC), Pediatric Preclinical Testing Program (PPT), and Coriell Institute (CI).
# qHTS cell viability assay:
# Cells were assayed in growth media at a density of 500-1,000 cells/well. Five microliters of cells were dispensed into 1,536-well, white, solid-bottom, TC-treated plates (Greiner Bio One) using a multidrop dispenser and incubated at 37 degrees C, 5% CO2, under a humidified atmosphere for 5 hours. Twenty-three nanoliters of compounds and controls (neutral control DMSO or positive control bortezomib at final concentration of 2.3 µM) were subsequently transferred by Kalypsys pintool. For primary screens, the MIPE collection was tested at 11-point dilutions (final concentrations range from 0.78 nM to 46 µM) and the NPC collection at 8-point dilutions (final concentrations range from 0.59 nM to 46 µM). Compounds tested in follow-up screens were assayed at 11-point dilutions. Cells were incubated for 48 hours, followed by addition of 3 µL of CellTiter-Glo (Promega). After a 15 min incubation at room temperature, samples were analyzed for luminescence intensity using a ViewLux High-throughput CCD imager equipped with clear filters.
Structure (SMILES),Potency,"activity change, negative = cytotoxic"
CCN(CC)CCNC(=O)c1cc(Cl)c(N)cc1OC,inactive,
Cc1ccc2nc(N)[nH]c(=O)c2c1Sc1ccncc1,inactive,
O=c1cc[nH]c(=S)[nH]1,inactive,
CCCCC/C(C=O)=C\c1ccccc1,inactive,
C[C@@H]1C[C@H]2[C@@H]3C[C@H](F)C4=CC(=O)C=C[C@]4(C)[C@@]3(F)[C@@H](O)C[C@]2(C)[C@@]1(O)C(=O)CO,inactive,
O=C(O)CN1C(=O)c2cccc3cccc(c23)C1=O,3.69 µM (active),
O=C1N=C(O)CN1/N=C/c1ccc(-c2ccc([N+](=O)[O-])cc2)o1,inactive,
C[C@](N)(Cc1ccc(O)cc1)C(=O)O,,10.4% [at 5.01 µM]

# Source: PubChem BioAssay (NCATS)
